Measurements taken from PubChem BioAssay AID720493 (The Scripps Research Institute Molecular Screening Center, 2013).
Some of the results follow.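 How the source made its calls: active means compounds that raise the fluorescence signal in this interference counterscreen, with EC50 at or below 10 µM; inactive means the rest.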

assay: EDANS-DABCYL fluorescence interference, concentration series, dose response, artefact control for kallikrein-7 zymogen activator project, biochemical, fluorescence intensity, triplicate (AID 720493); details: EDANS-DABCYL peptide fluorescence interference, no enzyme;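 further: intact quenched peptide substrate alone read at 355 nm excitation and 520 nm emission; signal is fluorescence gain from T0 to T4 after four hours at room temperature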

EC50, inactive:
O=C(OC1CCOC1=O)c1ccc(-c2nc3ccccc3s2)s1 (stereo not drawn) > 69.5 µM, COc1c(N2CCN(C(=S)Nc3ccccc3F)C(C)C2)c(F)cc2c(=O)c(C(=O)O)cn(C3CC3)c12 (stereo not drawn) > 69.5 µM, Cc1cccc(C)c1NC(=O)C(c1ccccc1)N1CC(=O)Nc2ccccc21 (stereo not drawn) > 69.5 µM, COC(=O)C1=NN(c2ccccc2)C2C(=O)N(c3ccccc3OC)C(=O)C12 (stereo not drawn) > 69.5 µM, COc1cccc2sc3cc(NCC[C@@H]4CCCN4C)ccc3c(=O)c12 > 69.5 µM, O=c1c(-c2ccccc2)coc2c(CN3CCOCC3)c(O)ccc12 > 69.5 µM, CN(C(=O)c1cc2c(=O)n3ccccc3nc2s1)C1CCCCC1 > 69.5 µM, O=C(Oc1c(-c2ccco2)oc2ccccc2c1=O)c1cccnc1 21.2 µM
